{"source": "PubChem BioAssay AID463173", "about": "(ICCB-Longwood Screening Facility, Harvard Medical School, 2010)", "note": "In all, about 52,000 compounds went through this assay and about 4,300 (8.3%) were called active. The sample holds actives, similar compounds and a random draw of the others, so the mix is not that of the screen. A number with no mark means an inactive call. No stated cut-off is given here; in the data, active means survival mostly below about 52% (no sharp cut-off); inactive means mostly above about 56%."}
{"system": "DeltatarO mutant", "assay": "growth inhibition of S. aureus wild type versus tarO mutant, primary screen, teichoic acid synthesis inhibitors, RN4220, OD600 (AID 463173)", "details": "OD600, 18 h, active compounds read low, screened at 18.75 µg/mL (by protocol)"}
{"compound": "COc1ccccc1C(=O)Nc1ccc(C(=O)OCc2cc(=O)n3ccsc3n2)cc1", "survival": "96%"}
{"compound": "Cc1ccc(-n2ncc3c(N(C)C)ncnc32)cc1Cl", "survival": "94%"}
{"compound": "Cc1cccc(-c2noc(-c3ccc(N4CCN(C)CC4)c([N+](=O)[O-])c3)n2)c1", "survival": "22% (active)"}
{"compound": "Cc1ccc(C(=O)Nc2ccc(C(=O)OCc3cc(=O)n4ccsc4n3)cc2)cc1", "survival": "72%"}
{"compound": "O=C(NCc1ccccc1)C(=O)NCC(c1ccco1)S(=O)(=O)c1ccccc1", "note": "(configuration not stated)", "survival": "76%"}
{"compound": "COc1cccc(OC)c1C(=O)Nc1cccc(-c2cn3ccsc3n2)c1", "survival": "82%"}
{"compound": "COc1cccc(CNC(=O)CCS(=O)(=O)c2cc3c4c(c2)CCN4C(=O)CC3)c1", "survival": "68%"}
{"compound": "Cc1cc(=O)[nH]c2nnc(SCc3ccc(C(F)(F)F)cc3)n12", "survival": "74%"}
{"compound": "CCOc1ccccc1C(=O)Nc1cc2c(cc1N1CCOCC1)n(C)c(=O)n2C", "survival": "77%"}
{"compound": "Cc1ccccc1COC(=O)c1nn(-c2ccccc2)nc1N", "survival": "-1% (active)"}
{"compound": "COc1cc(C2Nc3ccccc3-c3cc(C)nn32)ccc1O", "note": "(configuration not stated)", "survival": "121%"}
{"compound": "CC(C)NC(=O)C1CCN(C(=O)c2cc3sccc3n2Cc2ccc(Cl)cc2)CC1", "survival": "65%"}
{"compound": "Cc1ccc(Cl)cc1NCc1nnc2n1CCCCC2", "survival": "101%"}
{"compound": "O=C1c2ccccc2C(=O)N1CCCn1nnc(-c2ccc(N3CCOCC3)cc2)n1", "survival": "74%"}
{"compound": "CC(=O)N1c2ccccc2C(=O)C1N1CCN(c2ccc(F)cc2)CC1", "note": "(configuration not stated)", "survival": "94%"}
{"compound": "Cc1ccc(Oc2coc3cc(OCC(=O)NC4CCCCC4)ccc3c2=O)cc1", "survival": "55%"}
{"compound": "CN(C1CCCCC1)S(=O)(=O)c1ccc2c(c1)c(=O)c(C(=O)NCCc1ccccc1)cn2C", "survival": "79%"}
{"compound": "CCN(CC)S(=O)(=O)c1nnc(NC(=O)COc2ccc(Cl)cc2)s1", "survival": "87%"}
{"compound": "Cc1cccc(NC(=O)CCCCCn2c(=O)[nH]c3ccsc3c2=O)c1", "survival": "33% (active)"}
{"compound": "CCc1c(C)sc(NC(=O)c2cc(-c3cccc(Cl)c3)on2)c1C#N", "survival": "69%"}
{"compound": "Cc1ccc(NC(=O)Cc2coc3c(C)c(C)ccc23)c(C)c1", "survival": "96%"}
{"compound": "COc1ccc(C2C=C(c3ccccc3)Nc3nc(NC(=O)/C=C/c4ccccc4)nn32)cc1", "note": "(configuration not stated)", "survival": "59%"}
{"compound": "CN1CCN(C(=O)C(=O)Nc2c3c(nn2-c2cccc(Cl)c2)CSC3)CC1", "survival": "76%"}
{"compound": "CC(C)c1ccc(NC(=O)c2ccc(CN3CC(=O)N4CCCCC4C3=O)cc2)cc1", "note": "(configuration not stated)", "survival": "77%"}
{"compound": "CCOCCc1nn2c(=O)cc(COC(=O)CNC(=O)c3cccc(C)c3)nc2s1", "survival": "70%"}
{"compound": "Cc1ccc(CNc2ncnc3c2nnn3C)cc1", "survival": "58%"}
{"compound": "Cc1cc2nc(-c3ccc(NC(=O)c4ccccc4F)cc3)oc2cc1C", "survival": "66%"}
{"compound": "Cc1cccc(NC(=O)CSc2nc(=O)n(Cc3ccccn3)c3c2CCC3)c1C", "survival": "85%"}
{"compound": "CCCCN1CC(c2nc3ccccc3n2CCCCOc2ccc(C)cc2C)CC1=O", "note": "(configuration not stated)", "survival": "13% (active)"}
{"compound": "COc1ccc(N(C(=O)COc2ccccc2OC)S(=O)(=O)c2ccc(Cl)cc2)cc1", "survival": "71%"}
{"compound": "O=C(CCn1c(=O)c2sccc2n(Cc2cccc(F)c2)c1=O)NCc1ccc2c(c1)OCO2", "survival": "97%"}
{"compound": "COc1ccc(-c2ccc(NS(=O)(=O)c3cccc(C)c3)cc2)nn1", "survival": "75%"}
{"compound": "N#Cc1c(-n2ncnc2-c2ccc(F)cc2)sc2c1CCCCC2", "survival": "-4% (active)"}
{"compound": "CCN(C(=O)Cn1c(SCC(=O)NCc2ccccc2)nc2ccccc21)c1cccc(C)c1", "survival": "65%"}
{"compound": "Cc1ccc(NC(=O)CSc2cc(=O)n(C)c3ccc(Cl)cc23)c(Br)c1", "survival": "79%"}
{"compound": "Cc1ccc(CN2c3ccccc3-c3nc(SCC(=O)NCCc4ccccc4)ncc3S2(=O)=O)cc1", "survival": "55%"}
{"compound": "Cc1ccc2c(CN3CCN(Cc4ccccc4Cl)CC3)cc(=O)oc2c1", "survival": "43%"}
{"compound": "O=C(Nc1c(C(=O)Nc2cccc(C(F)(F)F)c2)oc2ccccc12)c1cc(=O)c2ccccc2o1", "survival": "78%"}
{"compound": "O=C(c1ccc(Cl)cc1)N1CCCCC1CCN1CCOCC1", "note": "(configuration not stated)", "survival": "104%"}
{"compound": "COc1ccc(CNc2ccc(C)c(C)c2)c(OC)c1OC", "survival": "93%"}
{"compound": "COc1ccc(OC)c(S(=O)(=O)Nc2cc3c(cc2C)n(C)c(=O)c(=O)n3C)c1", "survival": "84%"}
{"compound": "Cc1ccc(C)c(-n2cc(-c3ccccc3)nc2SCC(=O)Nc2ccccc2)c1", "survival": "96%"}
{"compound": "COc1ccc(OC)c(NC(=O)CCNS(=O)(=O)c2cccc3nsnc23)c1", "survival": "49%"}
{"compound": "Cn1c(=O)c2c(-c3ccc(Br)cc3)n(CCc3ccccc3)cc2n(C)c1=O", "survival": "89%"}
{"compound": "CN(C)c1ccc(CN(Cc2ccco2)C(=O)COc2ccc(F)cc2)cc1", "survival": "91%"}
{"compound": "CCCSc1nc2sc3c(c2c(=O)n1-c1ccc(C)c(Cl)c1)CCN(C(C)=O)C3", "survival": "81%"}
{"compound": "Cn1c(C(=O)Nc2ccc(OC(F)(F)F)cc2)cc2c(=O)n3ccccc3nc21", "survival": "55% (active)"}
{"compound": "CCOC(=O)c1c(-c2ccccc2)oc2ccc(N(C(C)=O)S(=O)(=O)c3ccc(CC)cc3)cc12", "survival": "69%"}
{"compound": "O=C1CCN(C(=O)/C=C/c2ccccc2)c2ccccc21", "survival": "88%"}
{"compound": "CC(=O)c1ccc(NC(=O)c2cn(-c3ccccc3)nc2-c2ccc(Br)cc2)cc1", "survival": "75%"}
{"compound": "CCCCOC(=O)c1ccc(NC(=O)c2ccc3c(c2)CCCN3S(C)(=O)=O)cc1", "survival": "96%"}
{"compound": "CCOc1cc(OCC)cc(C(=O)Nc2cccc(-c3nc4ccccc4[nH]3)c2)c1", "survival": "36% (active)"}
{"compound": "CCOC(=O)c1c(C)oc2nc(C)nc(Nc3ccc(C)c(Cl)c3)c12", "survival": "89%"}
{"compound": "O=C1C(=O)N(C2CCN(C(=O)c3ccc(Cl)cc3)CC2)CCN1Cc1ccc(F)cc1", "survival": "78%"}
{"compound": "O=C(NC1CC(=O)N(c2ccc(Cl)cc2)C1)c1cccs1", "note": "(configuration not stated)", "survival": "71%"}
{"compound": "COc1ccc(NC(=O)CCCSc2nc(-c3ccco3)cc(C(F)(F)F)n2)c(OC)c1", "survival": "16% (active)"}
{"compound": "COc1cccc(Cn2c(=O)n(Cc3ccco3)c(=O)c3oc4ccccc4c32)c1", "survival": "66%"}
{"compound": "Cc1ccccc1C(=O)N1CCC(C(=O)Nc2ccc(F)cc2F)CC1", "survival": "67%"}
{"compound": "Cc1ccccc1CSc1cn(CC(=O)N2CCCCC2)c2ccccc12", "survival": "71% (active)"}
{"compound": "Cc1cc(C)cc(Nc2cc(C(=O)NCCCN(Cc3ccccc3)C(C)C)c3ccccc3n2)c1", "survival": "-4% (active)"}
{"compound": "O=C(NCCCN1CCN(c2ccc(F)cc2)CC1)c1cc2c(Cl)nc3ccccc3c2s1", "survival": "91%"}
{"compound": "Cc1ccc(S(=O)(=O)CC(=O)Nc2nc3c(C)cc(C)cc3s2)cc1", "survival": "96%"}
{"compound": "Cc1ccc(C(=O)N2CCCCC2)cc1NC(=O)c1nsc2ccccc12", "survival": "-4% (active)"}
{"compound": "CCOCCCNC(=O)c1ccc(-c2nc(CS(=O)(=O)c3ccccc3)c(C)o2)cc1", "survival": "66%"}
{"compound": "Cc1ccc2nc(N3CCN(c4cccc(C)c4C)CC3)c3nncn3c2c1", "survival": "39% (active)"}
{"compound": "Cc1ccc(NC(=O)CCCn2nc(C)c3c(C)n(-c4ccccc4)nc3c2=O)c(Cl)c1", "survival": "89%"}
{"compound": "COc1ccccc1NC(=O)c1cnn(-c2ccccc2)c1-n1cccc1", "survival": "93%"}
{"compound": "COc1ccc(NC(=O)CCn2c(=O)c3cccn3c3cccnc32)cc1Cl", "survival": "85%"}
{"compound": "O=C(Nc1cccc(C(F)(F)F)c1)c1ccc2snnc2c1", "survival": "111%"}
{"compound": "CCCC1=Nc2cc(C(=O)NCCc3ccc(OC)cc3OC)ccc2Sc2ccccc21", "survival": "99%"}
{"compound": "Cc1ccc(Cn2c(SCC(=O)NCc3ccccc3Cl)nc3ccsc3c2=O)cc1", "survival": "-5% (active)"}
{"compound": "O=C1CC(c2nc3ccccc3n2CCC2CCCCC2)CN1c1ccccc1Cl", "note": "(configuration not stated)", "survival": "21% (active)"}
{"compound": "Cc1cc(=O)n(Cc2c(F)cccc2Cl)c2c1c(C)nn2-c1cccc(F)c1", "survival": "77%"}
{"compound": "CCC(=O)N1c2ccc(S(=O)(=O)CCC(=O)NCc3cccc(OC)c3)cc2CC1C", "note": "(configuration not stated)", "survival": "102%"}
{"compound": "CCSc1nc2ccccc2c(OCc2cc(C(=O)OC)ccc2OC)c1C(=O)OC", "survival": "-12% (active)"}
{"compound": "Cc1cccc(N(CC(=O)NCCSCc2ccc(Cl)cc2)S(C)(=O)=O)c1C", "survival": "33% (active)"}
{"compound": "Cc1cccc(-c2noc(-c3cc(C(C)C)[nH]n3)n2)c1", "survival": "97%"}
{"compound": "Cc1ccc(C)c(-n2nnc(C(=O)Nc3ccc(Br)cc3)c2C)c1", "survival": "18% (active)"}
{"compound": "CCN(CC)S(=O)(=O)c1ccc(NC(=O)CCc2c(C)nc3cc(-c4ccc(Cl)cc4)nn3c2C)cc1", "survival": "92%"}
{"compound": "CCOc1ccc(NC(=O)N(Cc2c[nH]c3ccccc23)C2CCCCCC2)cc1", "survival": "79%"}
{"compound": "CSc1ccccc1NC(=O)CSc1ncccn1", "survival": "108%"}
{"compound": "CC(=O)c1cc(-c2ccc(F)cc2)n(CCC(=O)Nc2nc3ccc(C)cc3s2)c1C", "survival": "69%"}
{"compound": "Cc1ccc(CNC(=O)CN2C(=O)C3CCCCN3c3ccc(C(=O)N(C)C)cc32)cc1", "note": "(configuration not stated)", "survival": "88%"}
{"compound": "CCOC(=O)c1c(-c2ccccc2)oc2ccc(NS(=O)(=O)c3ccccc3)cc12", "survival": "35% (active)"}
{"compound": "CC1(C)CC(=O)c2cc(C(=O)Nc3ccc(Br)cc3)c(=O)[nH]c2C1", "survival": "70%"}
{"compound": "CCCN(CCC)CC(O)Cn1cc(/C=C/C(=O)c2ccc(OCC)cc2)c2ccccc21", "note": "(configuration not stated)", "survival": "11% (active)"}
{"compound": "CCC(Sc1nccn1C)C(=O)Nc1cc(C)on1", "note": "(configuration not stated)", "survival": "90%"}
{"compound": "COc1cccc(N2CCN(S(=O)(=O)c3ccc4[nH]c5c(c4c3)CCCC5)CC2)c1", "survival": "84%"}
{"compound": "Cc1ccc(CNC(=O)CCCn2c(=O)c3ccccc3n(CC(=O)Nc3ccc(C)cc3)c2=O)cc1", "survival": "89%"}
{"compound": "COc1ccc(-n2nnnc2SCC(=O)NCCc2ccccc2)cc1", "survival": "53%"}
{"compound": "CCOc1ccccc1NC(=O)CN1C(=O)CC(c2ccc(C)c(C)c2)=Nc2ccccc21", "survival": "74%"}
{"compound": "Cc1ccc2onc(CC(=O)N3CCN(c4cc(Cl)ccc4C)CC3)c2c1", "survival": "96%"}
